From PubChem BioAssay
An excerpt weighted towards active compounds, which were near 6.2% of everything screened.
NTR1 ag: agonists of human NTR1, primary screen, imaging, U2OS cells, beta-arrestin-GFP, high content. Neurotensin receptor type 1 (Homo sapiens), P30989. NTR1-U2OS beta-arrestin-GFP spot imaging, agonist mode. activation, % at 20 µM. 330,000 tested, 0.17% active. AID 493036, 2011;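 active = activation at or above 40% of the spot to cytoplasm intensity ratio, with at least 20 cells analyzed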
Target sequence (P30989 whole entry, looked up): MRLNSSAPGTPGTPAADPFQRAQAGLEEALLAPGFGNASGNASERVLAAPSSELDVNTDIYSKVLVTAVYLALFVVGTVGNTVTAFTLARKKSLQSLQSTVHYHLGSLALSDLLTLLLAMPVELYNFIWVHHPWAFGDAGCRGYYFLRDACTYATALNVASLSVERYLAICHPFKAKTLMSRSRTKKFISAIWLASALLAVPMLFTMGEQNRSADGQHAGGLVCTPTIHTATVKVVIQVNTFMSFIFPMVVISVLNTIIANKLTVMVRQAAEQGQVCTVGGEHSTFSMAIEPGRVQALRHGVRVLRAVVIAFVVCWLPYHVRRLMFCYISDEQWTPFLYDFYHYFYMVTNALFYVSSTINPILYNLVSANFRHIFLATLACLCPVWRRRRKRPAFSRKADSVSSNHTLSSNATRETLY
GRIN3A LBD mod: binders of NR3A ligand-binding domain, primary screen, biophysical, differential scanning fluorimetry, uHTS. Glutamate receptor ionotropic, NMDA 3A (GRIN3A) ligand-binding domain. NR3A LBD differential scanning fluorimetry, Tm shift; 0% = protein alone, 100% = glycine-bound protein. Tm shift relative to glycine control, % at 25 µM. 340,000 tested, 2.5% active;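 active = melting temperature shift of at least 10% of the positive control shift, at one fixed dose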
AI-2 QS modul: Vibrio harveyi AI-2 quorum sensing modulators, primary screen, JMH597 strain, luminescence/OD600 ratio. Vibrio harveyi JMH597 AI-2 luminescence/OD600 ratio, 9 h; stronger effect = lower value; strain lacks LuxN and CqsS sensors; 0 = neutral-control median. activity change, % at 7.5 µM. 300,000 tested, 0.4% active. AID 2094, 2009; in the data active = activity change below about -75%, passing the limit was not always enough;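 also: luminescence divided by OD600 gain over 9 h not by final OD600 alone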
AHR activator: AHR activators, primary screen, cell-based, luminescence, luciferase reporter, human. activation, % at 5 µM. Aryl hydrocarbon receptor (Homo sapiens), P35869. 320,000 tested, 2.5% active. AHR-responsive luciferase reporter cells; in the data active = activation above about 47%
H9c2 protect: cardioprotection against H2O2-induced cell death, primary screen, uHTS, H9c2 cells, ATPLite luminescence; 360,000 tested, 0.63% active; AID 588492, 2011; protection from H2O2 cell death, % at 20 µM; H9c2 cardiomyocytes, H2O2 injury protection, 2 h;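 active = compounds giving at least 50% protection of heart cells from peroxide-induced death in the single-dose screen, raw or plate-pattern-corrected value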
SUMO Mot1 rescue: yeast Mot1-301 growth rescue at high temperature, primary screen, SUMOylation pathway inhibitor project, S. cerevisiae, ATP luminescence, 38.5C; S. cerevisiae Mot1-301 growth rescue; percent above DMSO median, 100 means doubled; growth rescue, % at 18.8 µM; 320,000 tested, 1% active;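 active = every valid replicate shows activation above 250% relative to neutral control wells; inactive = the rest, any valid replicate at or below 250%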
Hits are given with their value.

For CCOc1ccc(C(=O)N2CCc3ccccc32)cc1OCC the results were NTR1 ag inactive, GRIN3A LBD mod inactive, AI-2 QS modul inactive, AHR activator inactive, H9c2 protect inactive and SUMO Mot1 rescue inactive.
`N#Cc1c(NC(=O)c2ccccc2)sc2c1CCC2` gave NTR1 ag inactive, GRIN3A LBD mod inactive, AI-2 QS modul inactive, AHR activator inactive, H9c2 protect inactive and SUMO Mot1 rescue inactive.
`O=[N+]([O-])c1ccc(NN=Cc2ccc(O)cc2O)nc1` gave GRIN3A LBD mod 27 and H9c2 protect inactive.
Screening CC1CCc2c(sc3ncn(CC(=O)N=Nc4c(O)[nH]c5ccccc45)c(=O)c23)C1 (stereo unspecified) returned NTR1 ag inactive, GRIN3A LBD mod inactive, AI-2 QS modul inactive, AHR activator inactive, H9c2 protect inactive and SUMO Mot1 rescue inactive.
COc1cccc(/C=N/NC(=O)c2ccc(OCc3cccc(Br)c3)cc2)c1 was read as NTR1 ag inactive, GRIN3A LBD mod 29, AI-2 QS modul inactive, AHR activator inactive, H9c2 protect inactive and SUMO Mot1 rescue inactive.
`COc1ccc(/C=C2\CN(Cc3ccccc3)C/C(=C\c3ccc(OC)c(O)c3)C2=O)cc1O` gave NTR1 ag inactive, GRIN3A LBD mod inactive, AI-2 QS modul inactive, AHR activator inactive, H9c2 protect 61 and SUMO Mot1 rescue inactive.
Screening CS(=O)(=O)N1CCC(C(=O)Nc2ccc(Cl)cc2Cl)CC1 returned H9c2 protect inactive.
Cc1ccc2c(c1)NC(=O)CC(c1ccccc1)=N2 was read as NTR1 ag inactive, GRIN3A LBD mod inactive, AI-2 QS modul inactive, AHR activator inactive, H9c2 protect inactive and SUMO Mot1 rescue inactive.
COc1ccc(-c2cn3ccccc3n2)cc1OC was read as NTR1 ag inactive, GRIN3A LBD mod inactive, AI-2 QS modul inactive, AHR activator 61.1, H9c2 protect inactive and SUMO Mot1 rescue inactive.
Cc1cccc(NC(=O)c2ccc(NS(=O)(=O)c3cccc4cccnc34)cc2)c1 was read as GRIN3A LBD mod 30 and H9c2 protect inactive.
For CC(=O)N1CCN(C(=O)COC(=O)c2ccc(S(C)(=O)=O)cc2)CC1 the results were NTR1 ag inactive, GRIN3A LBD mod inactive, AHR activator inactive, H9c2 protect inactive and SUMO Mot1 rescue inactive.
For O=C(CSc1n[nH]c(-c2ccncc2)n1)Nc1ccccc1 the results were NTR1 ag inactive, GRIN3A LBD mod 27.4, AI-2 QS modul inactive, AHR activator inactive, H9c2 protect inactive and SUMO Mot1 rescue inactive.
Screening COc1c(CC=C(C)C)cc(C2CC(=O)c3c(O)cc(O)cc3O2)cc1CC=C(C)C (stereo unspecified) returned NTR1 ag inactive, GRIN3A LBD mod 30.1, AI-2 QS modul inactive, AHR activator inactive, H9c2 protect inactive and SUMO Mot1 rescue inactive.
O=C(Nn1c(-c2ccc(Br)cc2)nc2ccccc2c1=O)c1ccncc1 was read as NTR1 ag inactive, GRIN3A LBD mod inactive, AI-2 QS modul inactive, AHR activator inactive, H9c2 protect inactive and SUMO Mot1 rescue inactive.
`CCN(C(=O)CSc1nc2ccccc2c(=O)n1-c1ccc(C)cc1)C1CCS(=O)(=O)C1` (stereo unspecified) gave NTR1 ag inactive, GRIN3A LBD mod inactive, AI-2 QS modul inactive, AHR activator inactive, H9c2 protect inactive and SUMO Mot1 rescue inactive.
For CCOc1ccc(OCC(=O)OCC(=O)N2CCN(S(=O)(=O)c3ccc(C)cc3C)CC2)cc1 the results were GRIN3A LBD mod inactive and H9c2 protect inactive.
Screening CC(C)C[C@H](N)C(=O)N1CCC(C(=O)N[C@H](C(=O)NC(C)c2ccccc2)C(C)C)CC1 (stereo partly specified) returned NTR1 ag inactive, GRIN3A LBD mod inactive, AI-2 QS modul inactive, AHR activator inactive, H9c2 protect inactive and SUMO Mot1 rescue 788.
O=C(COC(=O)c1cccc2c1C(=O)c1ccccc1C2=O)NC1CCCCC1 was read as NTR1 ag inactive, GRIN3A LBD mod inactive, AI-2 QS modul inactive, AHR activator inactive, H9c2 protect 58 and SUMO Mot1 rescue inactive.
`Cc1cc(C(=O)N/N=C/c2ccco2)n[nH]1` gave NTR1 ag inactive, GRIN3A LBD mod inactive, AI-2 QS modul inactive, AHR activator inactive, H9c2 protect inactive and SUMO Mot1 rescue inactive.
For N#Cc1c(SCC(N)=O)nc2c(c1-c1ccncc1)CCCC2 the results were NTR1 ag inactive, GRIN3A LBD mod inactive, AI-2 QS modul inactive, AHR activator inactive, H9c2 protect inactive and SUMO Mot1 rescue inactive.
`NS(=O)(=O)c1ccc(NC(=O)/C=C/c2ccccc2[N+](=O)[O-])cc1` gave NTR1 ag inactive, GRIN3A LBD mod inactive, AI-2 QS modul inactive, AHR activator inactive, H9c2 protect inactive and SUMO Mot1 rescue inactive.
Screening CC(C)=CCc1c(O)cc(O)c2c1OC(c1ccc(O)cc1)CC2=O (stereo unspecified) returned NTR1 ag inactive, GRIN3A LBD mod inactive, AI-2 QS modul inactive, AHR activator inactive, H9c2 protect inactive and SUMO Mot1 rescue inactive.
NC(=S)NNC(=O)/C(=C/c1ccc(Br)cc1)NC(=O)c1ccccc1 was read as NTR1 ag inactive, GRIN3A LBD mod 13, AI-2 QS modul inactive, AHR activator inactive, H9c2 protect inactive and SUMO Mot1 rescue inactive.
Screening Cc1ccc(C(=O)Nc2cccc3ccccc23)cc1 returned NTR1 ag inactive, GRIN3A LBD mod inactive, AI-2 QS modul inactive, AHR activator inactive, H9c2 protect inactive and SUMO Mot1 rescue inactive.
`O=C(/C=C/c1cccc(F)c1)Nc1ccc(S(=O)(=O)N2CCOCC2)cc1` gave NTR1 ag inactive, GRIN3A LBD mod 37, AHR activator inactive, H9c2 protect inactive and SUMO Mot1 rescue inactive.
For COc1ccc(/C=N/NC(=O)CNC(=O)c2cccs2)cc1 the results were NTR1 ag inactive, GRIN3A LBD mod inactive, AI-2 QS modul inactive, AHR activator inactive, H9c2 protect inactive and SUMO Mot1 rescue inactive.
For Cc1ccc(/C=C/C(=O)Nc2cccc(S(=O)(=O)N3CCOCC3)c2)o1 the results were NTR1 ag inactive, GRIN3A LBD mod inactive, AI-2 QS modul inactive, AHR activator 59, H9c2 protect inactive and SUMO Mot1 rescue inactive.
`CCCn1c(SCC(=O)c2cc(C)n(-c3cc(C)on3)c2C)n[nH]c1=O` gave NTR1 ag inactive, GRIN3A LBD mod inactive and H9c2 protect inactive.
For C=CCNc1cc(F)ccc1S(=O)(=O)NCC=C the results were NTR1 ag inactive, GRIN3A LBD mod inactive and H9c2 protect inactive.
